Results on eight compounds are retold here after PubChem BioAssay (NCI).

Structures are written as SMILES. The panel holds about 83,000 compounds, 20% with a hit somewhere; the sample as a whole holds those more often.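 Note: values are percent growth. 100 is the growth of untreated cells, values between 100 and 0 indicate rising inhibition; between -100 and 0 indicates cell death.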 Values without a mark were called inactive. Active and inactive are the calls of the source. How the source made its calls: active means growth percent below 10; inactive means the rest.

Test systems include NCI-H23 lung; NCI-H226 lung; NCI-H322M lung; HOP-62 NSCLC; NCI-H460 lung; HOP-92 NSCLC; NCI-H522 lung; A549/ATCC NSCLC; 786-0 renal; COLO 205 colon; DU-145 prostate; K-562 leukemia; MALME-3M melanoma; MDA-MB-231 breast; RXF 393 renal; SF-268 CNS; SF-295 CNS; SF-539 CNS; UACC-257 melanoma; M14 melanoma.
Common to all, as to experiment: NCI-60 one-dose screen, 48 h (100 = growth as untreated, 0 = no growth, -100 = all killed)
Common to all, as to conditions: 10 µM unless noted

For the compound `COc1cc(C(=O)NC(=S)NCc2ccncc2)cc(OC)c1OC`, the growth was 91.8% in the test on NCI-H23 lung; 86.4% with NCI-H226 lung; 89.5% in the test with NCI-H322M lung; 107% in the test on HOP-62 NSCLC; 110% with NCI-H460 lung; 89.2% in the test with HOP-92 NSCLC. For the same compound, the growth is 56.7% in the test with NCI-H522 lung; 99% with A549/ATCC NSCLC; 97.5% with 786-0 renal; 95.3% with COLO 205 colon; 103% with DU-145 prostate; 86.2% in the test on K-562 leukemia. The growth in the test on MALME-3M melanoma was 104%; in the test on MDA-MB-231 breast, 114%; with RXF 393 renal it was 95.8%; in the test on SF-268 CNS, 102%; in the test on SF-295 CNS it was 96.5%; in the test on SF-539 CNS it was 95.8%. Further, the growth in the test with UACC-257 melanoma was 103%; with M14 melanoma, 106%.

In the case of `CCOC(=O)C1(N)CCCCC1`, the growth was 96.8% in the test with NCI-H23 lung; 98.6% with NCI-H226 lung; 107% with NCI-H322M lung; 102% in the test with HOP-62 NSCLC; 112% with NCI-H460 lung; 102% with HOP-92 NSCLC. The growth with NCI-H522 lung was 96.8%; with A549/ATCC NSCLC, 100%; with 786-0 renal, 101%; in the test with COLO 205 colon, 110%; in the test on DU-145 prostate, 112%; with K-562 leukemia, 116%. In addition, the growth in the test with MALME-3M melanoma was 100%; in the test on MDA-MB-231 breast it was 102%; in the test with RXF 393 renal it was 121%; in the test on SF-268 CNS it was 102%; in the test on SF-295 CNS it was 95.4%; in the test on SF-539 CNS, 96.9%. Besides, the growth in the test on UACC-257 melanoma was 107%; in the test on M14 melanoma, 93.8%.

With `CCCCc1ccc2nc(NC(=O)OC)[nH]c2c1`, the growth in the test on NCI-H23 lung was 14.1%; with NCI-H226 lung, 63.4%; with NCI-H322M lung, 50.2%; in the test on HOP-62 NSCLC, 24.2%; with NCI-H460 lung, 2.11% (active); in the test with HOP-92 NSCLC it was 60.7%. In addition, the growth in the test with NCI-H522 lung is -9.52% (active); with A549/ATCC NSCLC, 18.4%; in the test with 786-0 renal it was 16.5%; with COLO 205 colon it was -45.8% (active); in the test with DU-145 prostate, -2.08% (active); in the test with K-562 leukemia it was -20.4% (active). The growth was 48.1% with MALME-3M melanoma; 13% in the test on MDA-MB-231 breast; 20.9% in the test on RXF 393 renal; 28.8% with SF-268 CNS; -5.83% (active) in the test with SF-295 CNS; -51.1% (active) with SF-539 CNS. For the same compound, the growth was 69% in the test with UACC-257 melanoma and 8.08% (active) with M14 melanoma.

For `N#C/C(=C\c1ccc2c(c1)OCO2)c1ccccc1`, the growth with NCI-H23 lung is 84%; in the test on NCI-H226 lung, 90.9%; in the test on NCI-H322M lung it was 95.1%; in the test on HOP-62 NSCLC, 67.3%; in the test on NCI-H460 lung it was 68.3%; in the test on HOP-92 NSCLC, 64.5%. For the same compound, the growth in the test on NCI-H522 lung is 52%; in the test with A549/ATCC NSCLC, 71.9%; in the test on 786-0 renal, 95.5%; with COLO 205 colon, 66.5%; in the test with DU-145 prostate it was 106%; in the test on K-562 leukemia, 21.4%. In addition, the growth in the test with MALME-3M melanoma was 80.7%; in the test on MDA-MB-231 breast, 66.8%; in the test on RXF 393 renal it was 83.6%; in the test on SF-268 CNS, 86.4%; in the test with SF-295 CNS, 71.3%; in the test on SF-539 CNS it was 80%. Further, the figures for the growth in the test with UACC-257 melanoma and in the test on M14 melanoma were 85.8% and 59%, respectively.

Turning to `O=[N+]([O-])c1c(O)c(CNCCCO)cc(CNCCCO)c1O`, the growth is 106% in the test on NCI-H23 lung; 101% in the test with NCI-H226 lung; 99.5% with NCI-H322M lung; 106% with HOP-62 NSCLC; 119% in the test on NCI-H460 lung; 90.8% in the test on HOP-92 NSCLC. Further, the growth in the test with NCI-H522 lung is 121%; in the test with A549/ATCC NSCLC, 95.4%; in the test on 786-0 renal, 118%; in the test with COLO 205 colon, 120%; in the test with DU-145 prostate, 132%; in the test on K-562 leukemia, 95.9%. Besides, the growth is 109% in the test with MALME-3M melanoma; 99.8% in the test with MDA-MB-231 breast; 99.7% in the test with RXF 393 renal; 118% in the test on SF-268 CNS; 106% in the test on SF-295 CNS; 94.6% in the test with SF-539 CNS. The growth with UACC-257 melanoma was 108%; with M14 melanoma, 107%.

As to `O=Cc1ccc(O)c(O)c1`, the growth in the test on NCI-H23 lung was 100%; with NCI-H226 lung, 95.9%; in the test with NCI-H322M lung, 104%; in the test with HOP-62 NSCLC, 97.1%; in the test on NCI-H460 lung, 98.9%; in the test with HOP-92 NSCLC it was 84.9%. Further, the growth in the test on NCI-H522 lung is 84.3%; with A549/ATCC NSCLC, 89.4%; in the test with 786-0 renal, 101%; in the test with COLO 205 colon, 95.4%; in the test with DU-145 prostate, 94.9%; in the test with K-562 leukemia, 103%. Besides, the growth in the test with MALME-3M melanoma was 108%; in the test on MDA-MB-231 breast it was 99.7%; in the test on RXF 393 renal, 88.3%; in the test with SF-268 CNS, 74.1%; in the test with SF-295 CNS it was 103%; in the test on SF-539 CNS it was 81.9%. The growth in the test on UACC-257 melanoma was 93.7%; with M14 melanoma it was 94.5%.

Regarding `CCCc1cccc(CCC)c1NC(=O)Nc1cc(Cl)cc(Cl)c1`, the growth with NCI-H23 lung was 101%; in the test with NCI-H226 lung, 98.1%; with NCI-H322M lung, 96.8%; in the test on HOP-62 NSCLC it was 104%; with NCI-H460 lung it was 118%; in the test with HOP-92 NSCLC, 98.8%. Also, the growth was 85.7% in the test with NCI-H522 lung; 93.8% in the test with A549/ATCC NSCLC; 93.9% in the test on 786-0 renal; 120% in the test on COLO 205 colon; 107% in the test with DU-145 prostate; 100% in the test with K-562 leukemia. The growth is 87.5% in the test on MALME-3M melanoma; 90.2% in the test with MDA-MB-231 breast; 116% with RXF 393 renal; 94.9% in the test with SF-268 CNS; 109% in the test on SF-295 CNS; 92.4% in the test on SF-539 CNS. Further, the growth in the test with UACC-257 melanoma was 86%; with M14 melanoma, 101%.

`COC1=C(OC)C(=O)C(SC/C=C(\C)CCCC(C)CCCC(C)CCCC(C)C)=CC1=O` (stereo not given): the growth in the test on NCI-H23 lung is 14%; in the test on NCI-H226 lung it was 40.9%; in the test on NCI-H322M lung, 67.4%; in the test on HOP-62 NSCLC it was 38.3%; in the test on NCI-H460 lung, 2.16% (active); in the test on HOP-92 NSCLC, -13.1% (active). Further, the growth with NCI-H522 lung was -6.14% (active); with A549/ATCC NSCLC it was 17.8%; in the test on 786-0 renal, 66%; in the test on COLO 205 colon it was 94.4%; in the test on DU-145 prostate, 32%; in the test on K-562 leukemia, 8.26% (active). Further, the growth in the test with MALME-3M melanoma is 5.25% (active); in the test on MDA-MB-231 breast, 15.5%; with RXF 393 renal, -0.159% (active); with SF-268 CNS, 28.7%; with SF-295 CNS, 16.5%; in the test on SF-539 CNS it was 16.9%. Besides, the growth is 13.6% in the test on UACC-257 melanoma and 26.9% in the test on M14 melanoma.
